In PubChem BioAssay (EPA / NIEHS) one finds AC50 and outcome data, which are given here for three compounds.

By AC50 is commonly meant the concentration at which the activity in the assay is half-maximal.

The source made the active and inactive calls. Rule for the calls: active = hit-call score of the fitted dose curve at least 0.9, where 1 is the maximum; inactive = score below 0.9.

Common to all, as to conditions: mRNA level, 48 h; actives raise or lower the signal
Read-out in assay [1]: adenosine kinase (ADK) gene, ADK (gene 132)
In words: LTEA_HepaRG_ADK: Life Technologies and Expression Analysis (LTEA) Assay for adenosine kinase (ADK) gene using HepaRG (AID 2283471). Put shortly:
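Read-out is ADK transcript level measured by qRT-PCR and normalised to three housekeeping genes. Cells are human HepaRG, dosed for 48 h at up to 100 uM in 0.5% DMSO. Gain or loss of signal is fitted against DMSO controls.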

Read-out in assay [2]: Alpha-fetoprotein (AFP) gene, AFP (gene 174)
Briefly: LTEA_HepaRG_AFP: Life Technologies and Expression Analysis (LTEA) Assay for Alpha-fetoprotein (AFP) gene using HepaRG (AID 2283472). Put shortly:
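AFP transcript measured by TaqMan qRT-PCR with three housekeeping genes for normalization, after 48 h chemical treatment of HepaRG cells (top 100 uM, half-log steps, 0.5% DMSO). Gain or loss fitted against vehicle.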

Read-out in assay [3]: BCL2L11 (gene 10018)
Briefly: LTEA_HepaRG_BCL2L11: Life Technologies and Expression Analysis (LTEA) Assay for Bcl-2 (BCL2L11) gene using HepaRG (AID 2283473). In a few lines: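 Differentiated human HepaRG cells were exposed 48 h in serum-free induction medium to eight half-log concentrations up to 100 uM in 0.5% DMSO, in duplicate. BCL2L11 mRNA was quantified by TaqMan qRT-PCR, normalized to ACTB, GAPDH and POLR2A; induction or repression fitted versus DMSO.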

Read-out in assay [4]: Apolipoprotein A-V (APOA5) gene, APOA5 (gene 116519)
In words: LTEA_HepaRG_APOA5: Life Technologies and Expression Analysis (LTEA) Assay for Apolipoprotein A-V (APOA5) gene using HepaRG (AID 2283474). Put shortly: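 Differentiated HepaRG cells in serum-free induction medium, exposed 48 h in duplicate to eight half-log concentrations topping at 100 uM (0.5% DMSO). APOA5 mRNA by Fluidigm TaqMan qRT-PCR, normalized to ACTB, GAPDH and POLR2A; bidirectional fit versus DMSO.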

Read-out in assay [5]: Apoptosis regulator Bcl-2 (Homo sapiens) (UniProt P10415)
In words: LTEA_HepaRG_BCL2: Life Technologies and Expression Analysis (LTEA) Assay for Bcl-2 gene using HepaRG (AID 2283475). In a few lines:
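qRT-PCR of BCL2 transcript, normalized to three housekeeping genes (ACTB, GAPDH, POLR2A), after 48 h chemical exposure of HepaRG cells; concentrations top 100 uM with half-log dilutions, 0.5% DMSO vehicle, duplicates; changes up or down fitted relative to vehicle.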

Read-out in assay [6]: Bcl-2 (BID) gene, BID (gene 637)
In words: LTEA_HepaRG_BID: Life Technologies and Expression Analysis (LTEA) Assay for Bcl-2 (BID) gene using HepaRG (AID 2283476). Put shortly: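 Duplicate 48 h treatments of HepaRG cells in serum-free induction medium spanned 100 uM downward in half-log steps, 0.5% DMSO. Transcript change quantified by qRT-PCR against three housekeeping genes, fitted up or down versus DMSO.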

Read-out in assay [7]: Caspase-3 (Homo sapiens) (UniProt P42574)
Briefly: LTEA_HepaRG_CASP3: Life Technologies and Expression Analysis (LTEA) Assay for cysteine-aspartic acid protease (CASP3) using HepaRG (AID 2283477). In a few lines:
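Differentiated HepaRG cells, plated 48 h, were treated in duplicate in serum-free induction medium for 48 h with eight half-log concentrations up to 100 uM in 0.5% DMSO. CASP3 mRNA measured by qRT-PCR, normalized to ACTB, GAPDH, POLR2A.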

Read-out in assay [8]: Cytochrome P450 (CYP24A1), CYP24A1 (gene 1591)
Briefly: LTEA_HepaRG_CYP24A1: Life Technologies and Expression Analysis (LTEA) Assay for Cytochrome P450 (CYP24A1) using HepaRG (AID 2283478). In a few lines: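 HepaRG cells plated 48 h, then exposed in duplicate in serum-free induction medium for 48 h to 8-point half-log series from 100 uM in 0.5% DMSO. CYP24A1 mRNA by Fluidigm qRT-PCR, normalized to ACTB, GAPDH, POLR2A; bidirectional fit versus DMSO.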

Read-out in assay [9]: Cytochrome P450 (CYP1A2), CYP1A2 (gene 1544)
In words: LTEA_HepaRG_CYP1A2: Life Technologies and Expression Analysis (LTEA) Assay for Cytochrome P450 (CYP1A2) using HepaRG (AID 2283479). Put shortly: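 Differentiated human HepaRG cells in serum-free induction medium exposed 48 hours in duplicate to 8 half-log concentrations from 100 uM, 0.5% DMSO. CYP1A2 mRNA quantified by qRT-PCR, normalized to ACTB, GAPDH and POLR2A; bidirectional fitting versus DMSO.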

Read-out in assay [10]: cysteine-aspartic acid protease (CASP8), CASP8 (gene 841)
Briefly: LTEA_HepaRG_CASP8: Life Technologies and Expression Analysis (LTEA) Assay for cysteine-aspartic acid protease (CASP8) using HepaRG (AID 2283480). In a few lines: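 qRT-PCR readout of CASP8 mRNA, normalized to three housekeeping genes, after 48 h chemical exposure of HepaRG cells; 8-point half-log series, top 100 uM, 0.5% DMSO vehicle. Bidirectional curve fitting against DMSO baseline.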

Read-out in assay [11]: Cytochrome P450 (CYP2B6), CYP2B6 (gene 1555)
In words: LTEA_HepaRG_CYP2B6: Life Technologies and Expression Analysis (LTEA) Assay for Cytochrome P450 (CYP2B6) using HepaRG (AID 2283481). Put shortly: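 Differentiated human HepaRG cells in serum-free induction medium, dosed in duplicate for 48 h over 8 half-log concentrations topping at 100 uM (0.5% DMSO). CYP2B6 mRNA measured by TaqMan qRT-PCR, normalized to ACTB, GAPDH, POLR2A; bidirectional fit versus DMSO.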

Read-out in assay [12]: Cytochrome P450 2C19 (Homo sapiens) (UniProt P33261)
In words: LTEA_HepaRG_CYP2C19: Life Technologies and Expression Analysis (LTEA) Assay for CYP2C19 using HepaRG (AID 2283482). In a few lines:
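Differentiated HepaRG cells in serum-free induction medium exposed 48 h in duplicate, 8 concentrations from 100 uM by half-log steps in 0.5% DMSO. CYP2C19 mRNA measured by TaqMan qRT-PCR, normalized to ACTB, GAPDH, POLR2A. Bidirectional fit versus DMSO.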

Read-out in assay [13]: CYP2C8 (gene 1558)
In words: LTEA_HepaRG_CYP2C8: Life Technologies and Expression Analysis (LTEA) Assay for CYP2C8 using HepaRG (AID 2283483). Put shortly: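 HepaRG (human liver line), 48 h chemical exposure, 8-pt half-log series from 100 uM, 0.5% DMSO vehicle. Readout: CYP2C8 transcript by qRT-PCR, housekeeping-normalized. Bidirectional fit vs DMSO baseline.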

Read-out in assay [14]: CYP2C9 (gene 1559)
In words: LTEA_HepaRG_CYP2C9: Life Technologies and Expression Analysis (LTEA) Assay for CYP2C9 using HepaRG (AID 2283484). Put shortly: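 HepaRG, 48 h dosing, 8-pt half-log series, top 100 uM, 0.5% DMSO vehicle. Read-out: CYP2C9 transcript by TaqMan qRT-PCR, housekeeping-normalized (ACTB/GAPDH/POLR2A). Gain or loss fitted vs DMSO baseline.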

Read-out in assay [15]: CYP2E1 (gene 1571)
Briefly: LTEA_HepaRG_CYP2E1: Life Technologies and Expression Analysis (LTEA) Assay for CYP2E1 using HepaRG (AID 2283485). Put shortly: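 CYP2E1 transcript measured by Fluidigm qRT-PCR against three housekeeping genes in human HepaRG cells treated 48 h (top 100 uM, half-log steps, 0.5% DMSO vehicle). Gain or loss fitted relative to DMSO baseline.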

Read-out in assay [16]: CYP4A11 (gene 1579)
In words: LTEA_HepaRG_CYP4A11: Life Technologies and Expression Analysis (LTEA) Assay for CYP4A11 using HepaRG (AID 2283486). Put shortly:
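Differentiated HepaRG cells, 48 h after plating, exposed in duplicate for 48 h to 8 half-log concentrations up to 100 uM in 0.5% DMSO in serum-free induction medium. CYP4A11 mRNA measured by TaqMan qRT-PCR, normalized to ACTB, GAPDH and POLR2A.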

Read-out in assay [17]: Cytochrome P450 3A4 (Homo sapiens) (UniProt P08684)
Briefly: LTEA_HepaRG_CYP3A4: Life Technologies and Expression Analysis (LTEA) Assay for CYP3A4 using HepaRG (AID 2283487). In a few lines:
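HepaRG, 48 h exposure, 8-pt CRC from 100 uM (half-log), 0.5% DMSO, duplicates; serum-free induction medium. Readout: CYP3A4 mRNA, qRT-PCR, ACTB/GAPDH/POLR2A normalization. Bidirectional fit vs DMSO.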

Read-out in assay [18]: DNA damage-inducible transcript 3 (DDIT3), DDIT3 (gene 1649)
Briefly: LTEA_HepaRG_DDIT3: Life Technologies and Expression Analysis (LTEA) Assay for DNA damage-inducible transcript 3 (DDIT3) using HepaRG (AID 2283488). In a few lines:
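DDIT3 transcript was quantified by qRT-PCR with ACTB/GAPDH/POLR2A normalization after 48 h chemical treatment of differentiated HepaRG cells in 0.5% DMSO. Dosing was eight-point, half-log, top 100 uM, duplicate wells. Curves fitted bidirectionally versus DMSO.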

Read-out in assay [19]: Pro-epidermal growth factor (Homo sapiens) (UniProt P01133)
In words: LTEA_HepaRG_EGF: Life Technologies and Expression Analysis (LTEA) Assay for Epidermal growth factor (EGF) using HepaRG (AID 2283489). Put shortly: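 HepaRG cells (~100,000/well, 48 h pre-culture) exposed in duplicate for 48 h in serum-free induction medium to 8 half-log concentrations up to 100 uM in 0.5% DMSO. EGF mRNA by qRT-PCR, normalized to ACTB/GAPDH/POLR2A; bidirectional fit versus DMSO.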

Read-out in assay [20]: Early growth response protein 1 (EGR1) transcription factor, EGR1 (gene 1958)
Briefly: LTEA_HepaRG_EGR1: Life Technologies and Expression Analysis (LTEA) Assay for Early growth response protein 1 (EGR1) transcription factor using HepaRG (AID 2283490). In a few lines: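 HepaRG, 48 h exposure, 8-pt half-log series from 100 uM, 0.5% DMSO vehicle; EGR1 transcript by TaqMan qRT-PCR (Fluidigm array), housekeeping-normalized; bidirectional fit relative to DMSO baseline.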

Cytochrome P450 2C19 (Homo sapiens), sequence (P33261 whole entry, looked up): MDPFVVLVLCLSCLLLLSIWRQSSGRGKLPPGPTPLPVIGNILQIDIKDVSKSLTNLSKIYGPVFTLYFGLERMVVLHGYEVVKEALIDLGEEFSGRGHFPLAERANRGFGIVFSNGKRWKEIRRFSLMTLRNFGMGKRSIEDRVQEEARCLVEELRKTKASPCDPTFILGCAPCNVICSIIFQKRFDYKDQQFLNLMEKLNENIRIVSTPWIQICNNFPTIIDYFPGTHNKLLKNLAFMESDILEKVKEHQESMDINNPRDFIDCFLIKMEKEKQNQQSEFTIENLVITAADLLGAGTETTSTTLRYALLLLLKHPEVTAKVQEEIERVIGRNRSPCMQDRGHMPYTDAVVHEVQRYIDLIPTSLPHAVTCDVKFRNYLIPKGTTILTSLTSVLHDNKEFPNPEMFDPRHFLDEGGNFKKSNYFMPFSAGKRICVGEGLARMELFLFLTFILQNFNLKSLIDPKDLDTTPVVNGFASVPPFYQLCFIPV
Caspase-3 (Homo sapiens), sequence (P42574 whole entry, looked up): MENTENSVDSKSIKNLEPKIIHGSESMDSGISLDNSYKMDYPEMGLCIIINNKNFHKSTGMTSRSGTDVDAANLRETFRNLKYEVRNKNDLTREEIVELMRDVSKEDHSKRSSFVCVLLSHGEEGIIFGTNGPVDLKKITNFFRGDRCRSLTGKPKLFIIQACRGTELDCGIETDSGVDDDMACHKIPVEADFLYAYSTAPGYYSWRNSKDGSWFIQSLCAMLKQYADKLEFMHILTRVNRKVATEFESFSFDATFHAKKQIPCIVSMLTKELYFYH
Apoptosis regulator Bcl-2 (Homo sapiens), sequence (P10415 whole entry, looked up): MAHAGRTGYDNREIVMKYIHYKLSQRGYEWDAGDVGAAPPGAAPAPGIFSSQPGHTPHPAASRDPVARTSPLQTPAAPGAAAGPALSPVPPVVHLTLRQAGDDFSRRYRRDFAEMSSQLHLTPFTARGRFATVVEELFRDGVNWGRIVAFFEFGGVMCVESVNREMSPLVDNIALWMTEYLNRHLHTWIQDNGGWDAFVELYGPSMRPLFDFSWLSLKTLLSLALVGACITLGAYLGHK
Cytochrome P450 3A4 (Homo sapiens), sequence (P08684 whole entry, looked up): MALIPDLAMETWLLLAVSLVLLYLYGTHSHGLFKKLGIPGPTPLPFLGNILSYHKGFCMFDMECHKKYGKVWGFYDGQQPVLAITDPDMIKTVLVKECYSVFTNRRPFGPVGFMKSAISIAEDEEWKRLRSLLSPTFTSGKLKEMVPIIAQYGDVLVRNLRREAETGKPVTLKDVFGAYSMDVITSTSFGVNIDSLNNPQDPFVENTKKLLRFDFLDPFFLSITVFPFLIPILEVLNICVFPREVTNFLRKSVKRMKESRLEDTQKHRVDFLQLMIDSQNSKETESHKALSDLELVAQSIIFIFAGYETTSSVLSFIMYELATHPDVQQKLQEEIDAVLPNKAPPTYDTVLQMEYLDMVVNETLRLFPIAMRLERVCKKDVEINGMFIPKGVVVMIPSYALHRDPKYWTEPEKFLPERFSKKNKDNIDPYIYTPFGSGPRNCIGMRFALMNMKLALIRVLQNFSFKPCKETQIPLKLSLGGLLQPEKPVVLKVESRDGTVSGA

For `CCC(=C(c1ccc(O)cc1)c1ccc(OCCN(C)C)cc1)c1ccccc1`, the half-maximal activity concentration (AC50) in [1] is 75.2 µM (active); in [3], 82.9 µM (active); in assay [7], 89.8 µM (active); in [10], 75.9 µM (active); in [11] it was 3.08 µM (active); in assay [12], 91.4 µM (active). The AC50 was 2.39 µM (active) in assay [13]; 84.4 µM (active) in [16]; 2.51 µM (active) in [17]; 72.8 µM (active) in assay [18]; 76.5 µM (active) in assay [20]. For the same compound, the outcome in assay [2], in [4], in assay [5], in assay [6], in [8] and in assay [9] was inactive. For the same compound, the result in [14], in assay [15] and in assay [19] was inactive.
Consider `OC1CCCCC1`, for which the call in assay [1], in [2], in [3], in assay [4], in assay [5] and in [6] was inactive. Moreover, the compound was classed as inactive in [7], in assay [8], in [9], in [10], in [11] and in assay [12]. Also, the outcome in [13], in assay [14], in [15], in assay [16], in assay [17] and in assay [18] was inactive. Further, the result in assay [19] and in assay [20] was inactive.
For `C[C@@H]1C[C@H]2[C@@H]3CCC4=CC(=O)C=C[C@]4(C)[C@@]3(F)[C@@H](O)C[C@]2(C)[C@@]1(O)C(=O)COP(=O)(O)O`, the compound was called inactive in [1], in assay [2], in assay [3], in [4], in assay [5] and in assay [6]. Also, the compound was classed as inactive in [7], in [8], in assay [9], in assay [10], in assay [11] and in assay [12]. In addition, the outcome in assay [13], in assay [14], in assay [16], in assay [18], in [19] and in [20] was inactive. Moreover, the concentration at half-maximal activity (AC50) is 25 µM (active) in assay [15] and 9.66 µM (active) in assay [17].
